According to PubChem BioAssay (NCI):
This is part of a sample that, as a whole, favours compounds with a hit. Of some 83,000 tested, about 20% had one in any assay.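 How to read the values: 0–100, growth inhibition (40 = 60% inhibited); 0, no net growth; -100 to 0, cell death (-40 = 40% of starting cells died; -100 = all dead).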 Unmarked numbers belong to inactive results. Activity calls are given as the source filed them. The calls were made as follows: active = growth percent below 10; inactive = the rest.

tested on: MDA-MB-468 breast; assay: NCI-60 one-dose screen, 48 h (100 = growth as untreated, 0 = no growth, -100 = all killed); settings: 10 µM unless noted

In order of falling growth:
1. CCC(C)c1c(N)n(S(=O)(=O)c2ccc(C)cc2)oc1=O (stereo unspecified)  109%
2. O=C(c1c[nH]c2ccccc12)c1n[nH]c(=S)n1-c1cccc(Br)c1  98.7%
3. O=C(O)C1CN(c2cccc(Cl)c2)N(c2cccc(Cl)c2)C1=O (stereo unspecified)  78.7%
4. COc1cc(C2CC(c3ccc(Cl)cc3)=NN2C(C)=O)ccc1Oc1nc2c(c(=O)n(C)c(=O)n2C)n1C (stereo unspecified)  76.6%
5. Cc1nc2cc(Nc3nc(N4CCCCC4)nc(N4CCOCC4)n3)ccc2n1Cc1ccccc1  70.1%
6. COc1cc(CNCCCCCCN2C(=O)c3cccc4cccc(c34)C2=O)ccc1O  47.2%
7. O=C(CCCCC(=O)N/N=C\c1ccccc1O)N/N=C\c1ccccc1O  22.4%
8. Cn1ccnc1C(=O)/C=C/c1ccc(C(=O)Nc2ccc(F)cc2)cc1  14.9%

`Nc1c(C(=O)Nc2ccncc2)sc2nc3c(cc12)CCCCCCCC3` was tested, and the growth was -75.7% (active).
`O=Nc1ccc(Nc2ccccc2)cc1` was tested, and the growth was -8.9% (active).
`CCCCCCCCCCCC[n+]1ccc(C(N)=O)cc1` was tested, and the growth was -42.1% (active).
